For test [1], the target named is Retinoic acid receptor RXR-alpha (Homo sapiens) (UniProt P19793). Put plainly: qHTS assay to identify small molecule agonists of the RXR signaling pathway (AID 1159527; calls by dose curve; further: nearly all actives have a fitted effect of over 35% in size; further: potency means the concentration at half of the fitted maximal effect). The note with it: HEK293T RXRa-UAS-bla, beta-lactamase ratio, 16 h; series mostly up to 76.8 µM. In short, it runs like this:
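Compounds in DMSO were added to RXR-alpha-UAS-bla HEK 293T cells kept in 2% charcoal-stripped serum, and incubated 16 hr at 37 C with 5% CO2. Reporter signal came from a 2 hr B/G FRET substrate step.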
Background: In qHTS, concentration-response curves come from the screen itself.

A short description of test [2]: qHTS assay to identify small molecule agonists of the RXR signaling pathway - cell viability counter screen (AID 1159529).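 Further: HEK 293T cells carrying an RXR-alpha UAS beta-lactamase reporter; nearly all actives have a fitted effect of over 50% in size.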 The note with it: RXR-alpha-bla HEK293T viability, CellTiter-Glo, 16 h; series mostly up to 76.8 µM. In short, it runs like this: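 Counter screen: CellTiter-Glo luminescence. Cells: RXR-alpha-UAS-bla HEK 293T. Medium: 2% charcoal-stripped FBS. Treatment: 16 h, 37 C. Reagent incubation: 30 min, RT.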

Test [3] can be described thus: qHTS assay to identify small molecule antagonists of the retinoid acid receptor (RAR) signaling pathway - cell viability counter screen (AID 1159551). Further: nearly all actives have a fitted effect of over 35% in size. The note with it: C3RL4 cells viability, ATP luminescence (CellTiter-Glo), 6 h; series mostly up to 92.4 µM. The method in brief:
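Measured by luminescent ATP detection, viability reflects C3RL4 cells treated 6 h at 37 C with test chemicals in the presence of 1 uM (final) retinol.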

Test [4] can be described thus: qHTS assay to identify small molecule antagonists of the retinoic acid receptor (RAR) signaling pathway (AID 1159552; further: nearly all actives have a fitted effect of over 50% in size). The note with it: C3RL4 RARE luciferase reporter, retinol-stimulated, 6 h; series mostly up to 92.4 µM. In short, it runs like this:
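Antagonism of retinol-induced RARE reporter activity was measured in C3RL4 cells. Exposure to compounds and 1 uM final retinol lasted 6 hr at 37 C, with luminescence as endpoint.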

Test [5] is described as follows: qHTS assay to identify small molecule agonists of the retinoic acid receptor (RAR) signaling pathway (AID 1159553). The note with it: C3RL4 RARE luciferase reporter, agonist, 6 h; series mostly up to 73.3 µM. In short, it runs like this: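 6 hr compound exposure (DMSO vehicle) of overnight-plated C3RL4 RARE-luc cells at 37 C; luminescence quantified after 30 min RT with luciferase reagent.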

Test [6] in a line: qHTS assay to identify small molecule antagonists of the estrogen related receptor (ERR) signaling pathway from Tox21 library - cell viability counter screen (AID 1224834). Further: nearly all actives have a fitted effect of over 30% in size. Further: potency means the concentration at half of the fitted maximal effect. The note with it: ERR reporter cells viability, CellTiter-Fluor, 17.5 h; series mostly up to 92.4 µM. The method in brief: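 Seeded ERR cells were rested 6 h at 37 C/5% CO2 before compounds, positive and negative controls or DMSO were added. Incubation continued for 17.5 h, and viability was then quantified by CellTiter-Fluor fluorescence.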

For test [7], the target named is Luciferin 4-monooxygenase (Photinus pyralis) (UniProt P08659). Put plainly: qHTS assay to identify small molecule inhibitors of firefly luciferase (AID 1224835). Further: nearly all actives have a fitted effect of over 25% in size. Further: potency means the concentration at half of the fitted maximal effect. The note with it: purified P. pyralis luciferase, luminescence inhibition; series mostly up to 115 µM. The method in brief:
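Quantitative HTS format; KM concentrations of both substrates. Purified P. pyralis FLuc activity quantified from luminescence images.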

A short description of test [8]: qHTS assay to identify small molecule agonists of the constitutive androstane receptor (CAR) signaling pathway - cell viability counter screen (AID 1224836). Further: nearly all actives have a fitted effect of over 45% in size. The note with it: HepG2-CYP2B6-hCAR viability, CellTiter-Fluor, 23 h, PK11195 added to every well; series mostly up to 92.4 µM. In short, it runs like this:
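Double-stable HepG2 hepatoma cells (hCAR plus CYP2B6-2.2kb) are treated for 23 h at 37 C with test compounds in 15-point concentration series. PK11195 at 0.75 uM final is co-added. Cell viability is quantified by CellTiter-Fluor.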

The nature of test [9]: qHTS assay to identify small molecule antagonists of the constitutive androstane receptor (CAR) signaling pathway - cell viability counter screen (AID 1224837). Further: nearly all actives have a fitted effect of over 45% in size. The note with it: HepG2-CYP2B6-hCAR viability, CellTiter-Fluor, 23 h, co-treated with 50 nM CITCO; series mostly up to 92.4 µM. The method in brief: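 To flag cytotoxic false antagonists, HepG2 hCAR/CYP2B6-2.2kb cells were treated 23 hr with 15-concentration compound series and 50 nM CITCO at 37 C/5% CO2; CellTiter-Fluor fluorescence was the measured end point.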

Test [10] concerns the target Nuclear receptor subfamily 1 group I member 3 (Homo sapiens) (UniProt Q14994). The test is described as follows: qHTS assay to identify small molecule antagonists of the constitutive androstane receptor (CAR) signaling pathway (AID 1224838).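 Further: HepG2 cells stably expressing hCAR with CYP2B6 luciferase reporter stimulated by CITCO; nearly all actives have a fitted effect of over 40% in size.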 The note with it: HepG2-CYP2B6-hCAR luciferase, CITCO-stimulated, 24 h; series mostly up to 92.4 µM. The method in brief:
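Human hepatoma HepG2 cells expressing hCAR and a CYP2B6 promoter (2.2 kb) luciferase construct; compound titration (15 points) with 50 nM CITCO final, 24 h at 37 C/5% CO2; luminescence via ONE-Glo after 30 min at room temperature.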

Test [11] shares this target. Put plainly: qHTS assay to identify small molecule agonists of the constitutive androstane receptor (CAR) signaling pathway (AID 1224839). Further: nearly all actives have a fitted effect of over 15% in size. Further: potency means the concentration at half of the fitted maximal effect. The note with it: HepG2 hCAR CYP2B6-luciferase, agonist mode, 24 h; series mostly up to 92.4 µM. The method in brief:
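Readout: firefly luciferase luminescence via ONE-Glo. System: HepG2 double-stable for hCAR and CYP2B6-2.2kb. Conditions: 15-point compound titration, PK11195 at 0.75 uM final, 24 h incubation.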

A short description of test [12]: qHTS assay to identify small molecule antagonists of the estrogen related receptor signaling pathway with the pleiotropic PPARgamma coactivator (PGC) from Tox21 10K library - cell viability counter screen (AID 1224840; active means well fitted cell-killing curve with a large enough effect in the repeat runs, not every such curve was filed as active; further: nearly all actives have a fitted effect of over 40% in size). The note with it: PGC/ERR reporter cells viability, CellTiter-Fluor, 17.5 h; series mostly up to 92.4 µM. The method in brief:
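Seeded PGC/ERR cells (2,000/well, 6 h, 37 C/5% CO2) get compound by pin tool; 17.5 h incubation at 37 C; CellTiter-Fluor added, 30 min, fluorescence measured.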

Test [13] can be described thus: qHTS assay to identify small molecule antagonists of the estrogen related receptor signaling pathway with the pleiotropic PPARgamma coactivator (PGC) from Tox21 10K library (AID 1224841; call rule not given here; further: actives are mostly falling curves and most rising ones were filed inactive; nearly all actives have a fitted effect of over 50% in size). The note with it: PGC/ERR reporter cell line, ONE-Glo luciferase, 18 h; series mostly up to 92.4 µM. In short, it runs like this:
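Test chemicals dissolved in DMSO were applied to pre-incubated (6 h) PGC/ERR cells at 2,000 cells/well for an 18 h, 37 C treatment; reporter luminescence was then read using One-Glo.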

Test [14] can be described thus: qHTS assay to identify small molecule agonists of the estrogen related receptor signaling pathway with the pleiotropic PPARgamma coactivator (PGC) from Tox21 10K library (AID 1224842). Further: nearly all actives have a fitted effect of over 15% in size. The note with it: PGC/ERR reporter cell line, luciferase ONE-Glo, 18 h; series mostly up to 92.4 µM. In short, it runs like this:
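PGC/ERR reporter cells (NTP line) were seeded 2,000 per well, rested 6 h at 37 C/5% CO2, then pin-dosed with compounds in DMSO for 18 h at 37 C; luciferase read by One-Glo luminescence after 30 min at room temperature.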

Values joined by “and” are separate entries in the source; they are usually repeats but may differ in a detail not shown here. Equal values may be shown once. Results filed as inconclusive are left out. The source holds several records for some structures; these can differ, active in one and inactive in another. Active and inactive are the calls of the source. Unless noted, the call rests on the fitted dose curve; in most records, active means well fitted curve in the direction sought with a large enough effect in the repeat runs; inconclusive means weak or mixed curves; inactive means no such curve, though single readings can be large; an effect the other way counts as inactive or inconclusive.

In PubChem BioAssay (Tox21) one finds Potency and outcome data, which are given here for 10 molecules.

Chain of Nuclear receptor subfamily 1 group I member 3 (Homo sapiens) (Q14994 whole entry, looked up): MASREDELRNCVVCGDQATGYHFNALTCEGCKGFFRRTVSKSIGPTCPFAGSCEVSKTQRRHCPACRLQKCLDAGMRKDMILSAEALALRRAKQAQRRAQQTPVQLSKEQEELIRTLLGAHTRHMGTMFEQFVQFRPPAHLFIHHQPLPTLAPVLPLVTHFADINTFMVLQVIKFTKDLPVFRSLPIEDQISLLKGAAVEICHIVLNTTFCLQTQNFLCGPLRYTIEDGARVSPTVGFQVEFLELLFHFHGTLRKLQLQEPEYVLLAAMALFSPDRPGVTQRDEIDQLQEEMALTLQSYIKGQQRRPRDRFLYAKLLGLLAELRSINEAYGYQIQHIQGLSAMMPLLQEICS
Chain of Luciferin 4-monooxygenase (Photinus pyralis) (P08659 whole entry, looked up): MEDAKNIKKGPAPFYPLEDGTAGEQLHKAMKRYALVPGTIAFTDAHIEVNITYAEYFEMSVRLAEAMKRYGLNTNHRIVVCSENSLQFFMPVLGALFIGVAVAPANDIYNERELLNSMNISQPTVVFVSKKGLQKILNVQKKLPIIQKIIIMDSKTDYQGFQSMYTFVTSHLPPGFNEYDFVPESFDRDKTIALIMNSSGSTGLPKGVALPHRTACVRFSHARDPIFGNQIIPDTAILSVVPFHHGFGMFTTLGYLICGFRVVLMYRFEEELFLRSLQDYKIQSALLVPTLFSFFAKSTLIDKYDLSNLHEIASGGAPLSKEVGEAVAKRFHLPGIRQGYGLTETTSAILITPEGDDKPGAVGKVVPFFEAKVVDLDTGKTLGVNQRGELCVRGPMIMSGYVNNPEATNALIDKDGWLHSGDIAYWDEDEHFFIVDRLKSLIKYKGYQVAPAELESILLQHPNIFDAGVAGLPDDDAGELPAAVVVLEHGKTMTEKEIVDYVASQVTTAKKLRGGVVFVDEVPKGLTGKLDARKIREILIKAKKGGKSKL
Chain of Retinoic acid receptor RXR-alpha (Homo sapiens) (P19793 whole entry, looked up): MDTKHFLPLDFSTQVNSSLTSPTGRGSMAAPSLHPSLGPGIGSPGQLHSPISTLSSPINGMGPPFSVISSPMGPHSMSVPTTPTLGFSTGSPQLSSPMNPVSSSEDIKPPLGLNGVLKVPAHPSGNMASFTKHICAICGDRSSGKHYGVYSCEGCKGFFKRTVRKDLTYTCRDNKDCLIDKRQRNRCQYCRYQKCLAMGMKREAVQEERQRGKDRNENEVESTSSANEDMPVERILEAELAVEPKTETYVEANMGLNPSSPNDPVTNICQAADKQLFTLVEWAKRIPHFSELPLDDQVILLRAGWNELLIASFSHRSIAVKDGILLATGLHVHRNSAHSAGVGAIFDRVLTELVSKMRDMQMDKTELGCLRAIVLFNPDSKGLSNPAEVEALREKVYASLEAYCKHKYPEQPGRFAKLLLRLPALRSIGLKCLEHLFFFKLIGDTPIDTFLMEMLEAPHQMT

Turning to `Cc1cccc(N)c1C`, the Potency is 11.4 µM (active) and inactive in [1]; “inactive and 61.1 µM (active)” in test [11]. Further, the call in test [2] and in [3] was inactive. Besides, the Potency result in test [4], in test [5], in test [6], in [7], in test [8] and in test [9] was “inactive” throughout. The Potency result in [10] and in [12] was “inactive” in each case.

For `Nc1cc(Cl)cc(Cl)c1`, the Potency entry in test [1], in test [4], in [5], in [6], in test [7] and in test [8] was “inactive” in each case. In addition, the Potency entry in test [9], in test [10] and in test [11] was “inactive” each time. The outcome in test [2] and in test [3] was inactive.

As for `Oc1c(Br)cc(Br)cc1Br`, the Potency entry in [1], in test [4], in test [5], in test [6], in [7] and in [8] was “inactive” each time. Further, the Potency entry in test [9], in [10], in test [11] and in [12] was “inactive” in each case. Also, the molecule was classed as inactive in test [2] and in test [3].

Take `C[C@H]1C(=O)O[C@@H]2CCN3CC=C(COC(=O)[C@](C)(O)[C@]1(C)O)[C@H]23`: the Potency result in test [1], in test [4], in test [5], in test [6], in [7] and in test [9] was “inactive” each time. For the same molecule, the molecule was classed as inactive in test [2] and in test [3].

For the molecule `CCCCCCCCCCCCCCCCCC(=O)O`, the Potency result in test [1], in [4], in test [5], in test [6] and in test [9] was “inactive” in each case. Moreover, the result in [2] and in [3] was inactive. Besides, the Potency in [7] is 70.5 µM (active) and inactive.

Turning to `Nc1nc(N)nc(NC2CC2)n1`, the Potency entry in test [1], in test [4], in [5], in test [6], in test [7] and in [8] was “inactive” in each case. Also, the Potency entry in test [9], in test [12], in test [13] and in test [14] was “inactive” throughout. In addition, the call in test [2] and in [3] was inactive.

For `Cc1ccc(N=C=O)cc1N=C=O`, the Potency result in [1], in test [4], in test [5], in [6], in test [9] and in [10] was “inactive” each time. Further, the Potency entry in test [11], in [13] and in [14] was “inactive” throughout. Moreover, the molecule was classed as inactive in test [2] and in test [3]. Further, the Potency in [7] was 40.9 µM (active) and 63.1 µM (active) and inactive.

On to `CNC(=O)O/N=C/C(C)(C)S(C)=O` (stereo not given), for which the Potency entry in [1], in test [4], in test [5], in test [6], in [7] and in [9] was “inactive” each time. Besides, the Potency entry in test [10], in test [11] and in test [12] was “inactive” in each case. Besides, the result in test [2] and in [3] was inactive.

Consider `OC[C@@H](O)[C@H]1O[C@@H]2O[C@H](C(Cl)(Cl)Cl)O[C@@H]2[C@H]1O`, for which the Potency result in [1], in test [4], in test [5], in test [6], in test [7] and in [9] was “inactive” in each case. Further, the Potency result in [10], in [11], in test [12], in [13] and in [14] was “inactive” throughout. The call in [2] and in test [3] was inactive.

For the molecule `O=[N+]([O-])c1cc([As](=O)(O)O)ccc1O`, the Potency entry in test [1], in test [4], in test [5], in [7], in test [8] and in test [9] was “inactive” each time. In addition, the Potency entry in [13] and in test [14] was “inactive” throughout. In addition, the result in [2] and in test [3] was inactive. For the same molecule, in [6], the Potency was 60.7 µM (active).
